Results with a measured potency or affinity are listed apart. Activity calls are given as the source filed them.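 How the source made its calls: active means fitted dose curve reaches 40% lysis signal rise at or below the highest valid concentration tested for that sample; inconclusive means flat fit between 30% and 70%, or poor curve fit; inactive means signal falls, stays flat within 30%, or no crossing.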
Assay: C. neoformans lysis by adenylate kinase leakage – AK release luminescence, cherry-picks, dose response (AID 687000);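 further: luminescent detection of adenylate kinase leaking from lysed yeast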
Conditions: 4 h, 100% = twice the neutral-control signal; series mostly up to 15 µM

outcome, inactive:
COc1ccccc1NC(=O)c1cn(C)c(=O)c2cc(OC)c(OC)cc12
N#Cc1ccc(C23CC4(C2)[C@H](CN(Cc2ccc(C(F)(F)F)cc2)[C@@H]4c2ccccc2)C3c2ccccc2)cc1 (some centres undefined)
COc1cccc(S(=O)(=O)Nc2ccc3c(c2)[C@H]2C[C@@H](CC(=O)NC4CCCCC4)O[C@@H](CO)[C@H]2O3)c1
C[C@H](CO)N1C[C@H](C)[C@@H](CN(C)Cc2ccc(Oc3ccccc3)cc2)Oc2ccc(NC(=O)Nc3ccc4c(c3)OCO4)cc2C1=O
COc1ccc(NC(=O)c2cn(C)c(=O)c3cc(OC)c(OC)cc23)c(OC)c1
CNC[C@H]1Oc2ncc(C#CCC(C)C)cc2C(=O)N([C@H](C)CO)C[C@H]1C
Cc1ccccc1NC(=O)C(NC1CCCCC1)C(C)C (centres undefined)
C[C@H]1CN([C@@H](C)CO)C(=O)c2cc(C#CC3(O)CCCC3)cnc2O[C@@H]1CN(C)Cc1cccnc1
CO[C@@H]1CN(C)C(=O)c2ccc(NS(=O)(=O)c3ccc(Oc4ccccc4)cc3)cc2OC[C@H](C)NC[C@H]1C
CCCNC(=O)[C@H]1[C@H](CO)[C@H]2Cn3c(cccc3=O)[C@@H]1N2C(=O)Nc1cc(F)ccc1F
O=C(COc1ccc2c(c1)CCC2)NCc1ccccc1
COC(=O)C1=C(C)N(Cc2ccccc2)C(=O)N[C@H]1c1cccc(F)c1
Cc1cccc(C)c1NC(=O)C1(NC(=O)C2CCC(=O)N2)CCCCC1 (centres undefined)
C[C@@H]1CN([C@@H](C)CO)C(=O)c2cc(NC(=O)C3CC3)ccc2O[C@H]1CN(C)Cc1ccc2c(c1)OCO2
COc1cccc(NC(=O)CN2CCN(S(=O)(=O)c3ccc(C(C)C)cc3)CC2)c1
Cc1cccc(OCC(=O)NCc2ccc(F)cc2)c1
COc1ccc(N2CCN(C(=O)CSc3ncnc4c3cnn4-c3ccccc3C)CC2)cc1
Cc1ccc(S(=O)(=O)N2CC[C@@H]3[C@H](CO)Nc4ccc(-c5ccccc5F)cc4[C@@H]32)cc1
C/C=C/c1ccc([C@@H]2[C@@H](C#N)N(S(=O)(=O)c3cccc(F)c3)[C@@H]2CO)cc1
COc1cccc(S(=O)(=O)Nc2ccc3c(c2)OC[C@@H](C)NC[C@H](C)[C@@H](OC)CN(C)C3=O)c1
C[C@H](CO)N1C[C@H](C)[C@H](CN(C)C(=O)NC2CCCCC2)OCCCC[C@H](C)Oc2ccc(NS(=O)(=O)c3cn(C)cn3)cc2C1=O
CCNC(=O)CN(c1ccccc1)S(=O)(=O)c1ccc(Cl)cc1
Fc1ccccc1CNC(=S)NCc1ccc(Cl)cc1
O=C(CN(c1ccc(F)cc1)S(=O)(=O)c1ccccc1)NC1CC2CCC1C2 (centres undefined)
O=C(C[C@@H]1CC[C@H](NC(=O)Cc2ccccn2)[C@@H](CO)O1)NCCc1ccccc1
COc1ccc(NC(=O)CSc2ncnc3c2cnn3Cc2ccccc2)cc1
CC(C)(C)SCCNC(=O)CN(c1ccccc1)S(=O)(=O)c1ccccc1
Cc1ccc(-n2ncc3c(SCC(=O)NNC(=O)C(C)C)ncnc32)cc1
Cc1cc(C)c(NC(=O)CN2CCN3CCCC3C2)c(C)c1 (centres undefined)
COc1ccc(CN(C)C[C@@H]2Oc3ccc(NS(C)(=O)=O)cc3CC(=O)N([C@H](C)CO)C[C@H]2C)cc1
CC(C)NC(=O)Nc1ccc2c(c1)C(=O)N([C@H](C)CO)C[C@H](C)[C@H](CN(C)Cc1ccncc1)OCCCC[C@H](C)O2
COc1ccc(CN(C)C[C@@H]2Oc3ccc(NC(=O)C4CC4)cc3C(=O)N([C@@H](C)CO)C[C@H]2C)cc1
CC(NC(=O)COc1ccccc1Cl)c1ccccc1 (centres undefined)
Cc1cccc(C)c1NC(=O)CN(C)C(=O)CC1CC2CCC1C2 (centres undefined)
COc1ccc(C2CC(c3cccs3)=NN2C(=O)c2ccco2)cc1OC (centres undefined)
Cc1cccc(-c2ccc([C@@H]3[C@@H](CO)N4CCCCN(S(=O)(=O)c5ccccc5C)C[C@@H]34)cc2)c1
Cc1c(C(=O)NC(=S)Nc2ccc(N3CCOCC3)cc2)cccc1[N+](=O)[O-]
Cc1c(Cl)cccc1NC(=O)C1NC(=O)CC1c1ccccc1 (centres undefined)
O=c1nc(-c2ccccc2)c2ccccc2[nH]1

— PubChem BioAssay
